# High-throughput results from PubChem BioAssay.
# Sampled rows, rich in hits. Any-hit rate of the full collection: about 7.5%.
# ELG1 genotoxic – inducers of genotoxicity in HEK293T ELG1-luciferase cells; AID 504466; Potency, µM (titrated, usually from 46 µM), for the others: at the highest dose activity change, positive = activation, actives largely listed as activators; HEK293T ELG1-luciferase reporter, luminescence, 16 h; 330,000 compounds, 1.3% hits; also: % of control where 0% means no effect; nearly all actives have a fitted effect of over 60% in size
#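 Step 1: seed 2,000 HEK293T ELG1-luciferase cells per well. Step 2: add compound or DMSO, incubate 16 hr at 37 °C. Step 3: ONE-Glo, 30 min at room temperature, read luminescence.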
# FLuc modulator – inhibits or activates purified firefly luciferase, miR-21 counter-screen; P08659; purified FLuc, Km substrates, luminescence inhibition; AID 588342; 360,000 compounds, 6.9% hits; Potency, µM (series often up to 57.5 µM), for inactives: at the top dose activity change, negative = inhibition, most hits filed as inhibitors;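 also: plate controls were vehicle for no effect and reference inhibitor for full effect; nearly all actives have a fitted effect of over 55% in size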
# Target sequence (P08659 whole entry, looked up): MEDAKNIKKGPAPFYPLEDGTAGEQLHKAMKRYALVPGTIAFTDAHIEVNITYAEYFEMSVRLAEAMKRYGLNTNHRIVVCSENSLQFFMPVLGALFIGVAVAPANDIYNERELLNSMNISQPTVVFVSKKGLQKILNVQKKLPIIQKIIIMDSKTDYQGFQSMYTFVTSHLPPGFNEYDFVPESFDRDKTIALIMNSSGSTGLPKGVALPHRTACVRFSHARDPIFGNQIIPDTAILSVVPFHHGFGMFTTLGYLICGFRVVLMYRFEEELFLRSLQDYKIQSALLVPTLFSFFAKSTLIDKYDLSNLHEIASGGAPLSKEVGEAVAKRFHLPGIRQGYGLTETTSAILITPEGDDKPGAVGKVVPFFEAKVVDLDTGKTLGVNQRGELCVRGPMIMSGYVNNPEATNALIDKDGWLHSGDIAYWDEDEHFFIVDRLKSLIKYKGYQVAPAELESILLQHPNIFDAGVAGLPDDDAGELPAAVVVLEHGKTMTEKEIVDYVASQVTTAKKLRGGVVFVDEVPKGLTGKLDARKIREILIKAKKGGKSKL
#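 Purified P. pyralis luciferase (10nM final) with 10uM D-luciferin and 10uM ATP (Km levels) in 50mM Tris acetate pH 7.5, 10mM Mg acetate, 0.01% Tween-20, 0.05% BSA; qHTS 6-point titration, ~60 µM downward; luminescence read.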
# SMN2 splice up – SMN2 splice variant enhancement; HEK293 SMN2-luciferase splicing reporter, luminescence, 30-36 h; Potency, µM (titrated, usually from 46.1 µM), for the others: at the top dose activity change, positive = activation, usual class: activators; 210,000 compounds, 2.8% hits; also: % of control where 0% means no effect; nearly all actives have a fitted effect of over 55% in size
#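 qHTS luciferase splicing reporter: luminescence rises when SMN2 exon 7 is included in transfected HEK293 cells. Compound exposure lasted 30-36 h at 37C, with 4.5 mM final sodium butyrate as control, followed by a ONE-Glo read.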
# KinaseGlo FLuc – counter-screen: inhibitors of Kinase-Glo firefly luciferase; Q27757; Kinase-Glo luciferase, ATP luminescence, 8 min; Potency, µM (highest dose often 38.3 µM), inactives show at the top dose activity change, negative = inhibition, most hits filed as inhibitors; 200,000 compounds, 0.28% hits; AID 1379; also: % is scaled to controls: 0 for no effect and ±100 for the full control effect; nearly all actives have a fitted effect of over 60% in size
#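 Kinase-Glo luciferase light output from ATP and luciferin was measured with 10 uM ATP, within the enzyme's linear range. Buffer: 50 mM imidazole pH 7.2, 50 mM KCl, 7 mM MgCl2, 0.01% Tween 20, 0.05% BSA; luminescence read after 8 min at ambient temperature.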
# NPC1 promoter act – activators of NPC1 promoter. Huh7 NPC1 promoter luciferase reporter, 24 h. AID 485313. 320,000 compounds, 2.4% hits. Potency, µM (series often up to 9.22 µM), without a hit: at the top dose activation, hits mostly activators; also: % of control where 0% means no effect; nearly all actives have a fitted effect of over 60% in size
#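 NPC1 promoter–luciferase Huh7 cells; 24 h compound; luminescence.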
# Rab9 promoter act – activates the Rab9 promoter; Huh7 Rab9 promoter-luciferase reporter, luminescence, 24 h; Potency, µM (series often up to 9.22 µM), without a hit: at the top dose activation, negative = inhibition, hits mostly activators; 320,000 compounds, 2.8% hits; also: % of control where 0% means no effect; nearly all actives have a fitted effect of over 60% in size
#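 Using Huh7 cells stably transfected with Rab9 promoter–luciferase, compounds were incubated 24 h at 37 °C, 5% CO2; luciferase luminescence was read 10 min after reagent addition.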
# * = called active by the depositor; ? = inconclusive; / = not tested or not shown; [ ] = dose if it differs, or a comment. Calls follow the shape of the dose curve; as a rule, active = well fitted curve in the direction sought with a large enough effect; inconclusive = small, poorly fitted or top-dose-only effect, or another doubt; inactive = no such curve, though single readings can be large; an effect the other way counts as inactive or inconclusive. Potency is read from the fitted curve at half-maximal effect.
SMILES,ELG1 genotoxic,FLuc modulator,SMN2 splice up,KinaseGlo FLuc,NPC1 promoter act,Rab9 promoter act
O=C(Nc1ccc(SC(F)F)cc1)C1=COCCO1,2.59µM*,4.78µM*,11.2µM*,-6.6%,1.26µM*,1µM*
Cc1nc(-c2cccc(NC(=O)c3ccco3)c2)cs1,9.1%,?,/,/,0.4%,10.7%
Cc1cccc2nc(=S)n(C(=O)c3ccco3)n12,?,1.07µM*,49.9%,3.16µM*,?,1.26µM*
CCNc1c(NC(=O)c2ccccc2OCC)c(=O)oc2ccccc12,/,-7.4%,-2.7%,/,/,/
COC(=O)c1ccc(CSc2nc3ccccc3s2)o1,16.4µM*,16.9µM*,?,0.8%,?,?
Cc1ccccc1-c1n[nH]c(=S)n1/N=C/c1c(C)nn(-c2ccccc2)c1C,-8.6%,0.9%,14.1µM*,3.1%,-1.9%,0.0%
O=C(CCS(=O)(=O)c1ccccc1)Nc1ccc2c(c1)OCO2,?,26.9µM*,/,-1.0%,?,?
Cc1ccc(C)c(NC(=O)CCc2c(C)nn(-c3ccc(N4CCCCC4)nn3)c2C)c1,0.4%[9.26 µM],?,/,/,-2.3%,5.3%
C/C=C\C=C/C(=O)Nc1cccc(C2=NOC3(C2)C[C@@H](C(N)=O)N(C(=O)/C=C/CC)C3)c1 (stereo not given in full),4.5%,16.9µM*,/,/,1.7%,10.4%
CC(C)c1ccc2oc(-c3cc(NC(=O)c4cccnc4)ccc3Cl)nc2c1,/,10.7µM*,15.3%,/,/,/
CCOC(=O)C(CC)Sc1c(CC)cnc2c1c(=O)n(C)c(=O)n2C (stereo not given),/,0.6%,/,/,/,/
CC(=O)Nc1cccc(NC(=O)Nc2cccc(F)c2)c1,9.3%,9.53µM*,/,/,5.5%,2.9%
Nc1nccc(/C=C/c2ccc(Cl)cc2)n1,?,6.01µM*,/,/,1.78µM*,2.24µM*
Cc1cccc(-n2c(C)cc(C=C(C#N)C#N)c2C)c1,2.6%,1.2%,-15.2%,0.8%,-1.1%,-0.7%
COc1ccc(NC(=O)c2cc(-c3ccccc3Cl)no2)cc1,7.7%,9.53µM*,-8.5%,-1.4%,0.9%,-3.3%
Cc1ccc(SCC(=O)c2c(C)nc3cc(C)ccn23)cc1,5.2%,-0.5%,9.6%,2.9%,-5.6%,-2.0%
Cc1nnc(N/N=C\c2ccc(-c3cccc(C(=O)O)c3)o2)n1N,-0.2%,10.7µM*,-10.5%,-10.8%,-1.1%,?
Cc1ccc(C)c(CN2C(=O)N(c3cc(Cl)ccc3C)S(=O)(=O)c3ccccc32)c1,/,-0.3%,/,/,/,/
O=C(Nc1ccc(N2CCN(C(=O)c3ccccc3)CC2)c(Cl)c1)c1ccc(Br)o1,-6.9%,-1.5%,-41.8%,-3.5%,-4.4%,-9.1%
COC(=O)Cc1ccc2sc(-c3ccccc3)nc2c1,2.59µM*,0.675µM*,1.58µM*,12.6µM*,1.58µM*,2.51µM*
Cc1ccc(-c2cc(C(=O)Nc3ccc(SC(F)F)cc3)no2)cc1F,/,-12.9%,/,/,/,/
CCOC(=O)C1CCN(C(=O)/C=C/c2ccc3c(c2)OCO3)CC1,?,15.1µM*,/,/,0.447µM*,0.794µM*
COc1ccc(S(=O)(=O)N/N=C\c2ccc3c(c2)OCO3)c(OC)c1,1.2%,-8.7%,/,/,-12.3%,-13.3%
O=C(CN1C(=O)c2ccccc2Sc2ccc(C(=O)N3CCOCC3)cc21)Nc1ccc(Cl)cc1F,/,-2.1%,/,/,/,/
O=C(NC(=S)Nc1ccccc1Cl)c1csnn1,2.3%,13.5µM*,7.3%,-1.6%,5.2%,2.9%
SMILES,ELG1 genotoxic,FLuc modulator,SMN2 splice up,KinaseGlo FLuc,NPC1 promoter act,Rab9 promoter act
Cc1ccc(CN2CC(C(=O)Nc3cc(C)ccn3)CC2=O)cc1 (stereo not given),16.4µM*,12µM*,/,/,0.0%,-0.2%
O=C(c1ccccc1)c1cnc(-c2ccc(Cl)cc2)s1,2.59µM*,0.338µM*,?,?,0.355µM*,0.316µM*
CCOCCn1ccc2c(OCC(=O)Nc3ccc(OC(F)(F)F)cc3)cccc2c1=O,/,5.1%,/,/,/,/
CCn1cnc2cc(NCc3ccc(Cl)cc3)ccc21,?,10.7µM*,/,/,2.82µM*,2.51µM*
O=C(Nc1nc2c(F)cccc2s1)c1ccc([N+](=O)[O-])o1,1.9%,?,/,/,3.98µM*,?
Cc1ccc(CNC(=O)Cc2noc3ccccc23)cc1,?,6.75µM*,/,1.1%,0.891µM*,1.78µM*
O=C(COC(=O)c1cccs1)NC1CCCCC1,-0.8%,21.3µM*,0.5%,-4.0%,1.9%,5.2%
CCn1c(C(=O)N2CCC(C(=O)N3CCN(c4ccc(OC)cc4)CC3)CC2)cc2sccc21,/,-11.8%,-43.1%,/,/,/
CC(=O)c1ccc(NC(=O)c2cccc(NC(=O)N3CCSc4ncccc43)c2)cc1,/,3.9%,/,/,/,/
Cc1ccc(-c2cc(C(=O)Nc3c(C(=O)c4ccc(C)c(F)c4)oc4ccccc34)no2)cc1,/,-0.8%,/,/,/,/
COc1ccc(-c2cc(-c3ccc4c(c3)NC(=O)CO4)nc3c2COc2ccc(C)cc2-3)cc1,/,?,-11.9%,/,/,/
COc1ccc(C(=O)NNC(=S)NC(=O)c2cc(-c3ccccc3)nc3ccccc23)cc1,-4.9%,12µM*,-14.1%,-2.3%,-1.5%,2.7%
CCNC(=S)NNC(=O)c1cc(-c2ccccc2C)nc2ccccc12,-5.9%,16.9µM*,-8.6%,-1.0%,-6.7%,-4.1%
Cc1oc(CC(C)C)cc1C(=O)Nc1ccc(C(=O)O)cc1,-41.0%,12µM*,10.7%,3.0%,?,21.1%
CCCC(=O)Nc1ccc(C#Cc2ccccc2)cc1,?,4.78µM*,?,-0.9%,1.58µM*,2.82µM*
COc1ccc(NC(=O)c2ccc(-c3cccc(Cl)c3C)o2)cc1,/,?,10.4%,/,/,/
NC1=NC(=O)/C(=C/c2ccc(Br)cc2)S1,0.7%,-12.5%,/,/,2.6%,0.1%
Cc1ccc(OC(F)F)c(NC(=O)Nc2ccc3c(c2)OCO3)c1,-4.6%,?,/,/,3.7%,6.1%
Cc1[nH]c2ccccc2c1/C=C(\C#N)C(=O)NCC1CCCO1 (stereo not given),2.5%,?,/,-3.0%,-3.4%,-1.2%
CS(=O)(=O)N(CC(=O)NCCSCc1ccccc1)c1cc(C(F)(F)F)ccc1Cl,/,5.6%,11.4%,/,/,/
O=C(CC1C(=O)NCCN1CC1CCCCC1)NCc1cc(F)ccc1F (stereo not given),0.1%,-1.5%,/,-1.0%,-6.9%,1.2%
CC(=O)c1c(C)[nH]c(C(=O)Nc2ccc(S(=O)(=O)N(C)C)cc2)c1C,7.9%,-2.3%,/,/,-9.5%,1.9%
COc1ccc(C(=O)Oc2cc(/C=N/NC(N)=S)ccc2OC)cc1,1.8%,-13.5%,9.3%,-6.7%,-5.0%,-5.7%
Cc1ccc(/C=N/N2CCN(c3ccccc3)CC2)cc1,?,-19.2%,?,-1.7%,?,3.55µM*
CN1C(c2ccccc2)CCOS1(=O)=O (stereo not given),1.7%,-10.0%,/,/,-0.4%,10.5%
CNC(=O)C1CCC(Cn2c(=O)c3sccc3n(Cc3ccc(F)cc3)c2=O)CC1 (stereo not given),/,2.8%,/,/,/,/
Cc1ccc(C)c(Cn2c(=O)n(Cc3ccco3)c(=O)c3oc4ccccc4c32)c1,/,-4.2%,/,/,/,/
